Assay outcomes (PubChem BioAssay)
Compounds with a hit are over-represented: about 2.5% of the library has one in this group of screens.
AI-2 QS mod: Vibrio harveyi AI-2 quorum sensing modulation. Vibrio harveyi JMH597 AI-2 luminescence/OD600 ratio, 9 h; stronger effect = lower value; strain lacks LuxN and CqsS sensors; 0 = neutral-control median. activity change, % at 7.5 µM. 300,000 compounds, 0.4% hits; in the data active = activity change below about -75%, passing the limit was not always enough; inconclusive = no clear call, values can overlap the other calls;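 also: luminescence divided by OD600 gain over 9 h not by final OD600 alone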
V-ATPase pH: yeast V-ATPase proton transport regulation by pHLuorin; AID 504577; S. cerevisiae, pHLuorin cytosolic pH fluorescence; response, % at 10 µM; 350,000 compounds, 0.37% hits; in the data active = response mostly above about 7.3%, no sharp cut-off; inactive = mostly below about 5.4%; also: actives read high
ATG4B inhibitor: blocks human ATG4B protease cleavage of LC3 substrate | Q9Y4P1 | ATG4B cleavage of LC3-PLA2, NBD-HPC fluorescence, 1 h | inhibition, % at 8.33 µM | 340,000 compounds, 0.51% hits | AID 504462; in the data active = inhibition above about 40%
Target sequence (Q9Y4P1 whole entry, looked up): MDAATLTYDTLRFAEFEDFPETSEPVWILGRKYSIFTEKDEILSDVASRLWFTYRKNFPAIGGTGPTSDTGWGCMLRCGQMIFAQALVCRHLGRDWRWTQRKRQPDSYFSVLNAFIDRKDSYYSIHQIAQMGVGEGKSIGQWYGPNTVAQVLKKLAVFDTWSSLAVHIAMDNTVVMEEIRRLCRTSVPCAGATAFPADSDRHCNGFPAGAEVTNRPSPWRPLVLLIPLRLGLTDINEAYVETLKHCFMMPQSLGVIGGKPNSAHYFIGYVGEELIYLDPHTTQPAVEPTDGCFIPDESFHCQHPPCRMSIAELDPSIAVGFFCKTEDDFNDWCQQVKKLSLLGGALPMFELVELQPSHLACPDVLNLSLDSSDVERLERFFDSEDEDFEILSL
SUMO Mot1 rescue: blocks SUMOylation pathway, rescuing yeast Mot1-301 growth | S. cerevisiae Mot1-301 growth rescue, ATP luminescence, 38.5C; percent above DMSO median, 100 means doubled | growth rescue, % at 18.8 µM | 320,000 compounds, 1% hits | AID 2716;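 active = every valid replicate shows activation above 250% relative to neutral control wells; inactive = the rest, any valid replicate at or below 250%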;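 also: OY570 slx delta 5 strain wells were the positive control but not used for scaling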
Efflux pump mplx: inhibitors of Candida antifungal efflux pumps expressed in yeast. S. cerevisiae Candida pump triplex, Nile Red efflux. inhibition, % at 10 µM. AID 485275. 330,000 compounds, 0.44% hits;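 active = plate passing quality check with inhibition over a set limit, or well fluorescence over plate mean plus 4 SD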;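 also: Nile Red retained in pooled yeast measured as flow cytometry median fluorescence; 0% = buffer negative control and 100% = Enniatin B positive control; higher means more Nile Red kept so more efflux inhibition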
Yeast Mot1 SUMO: inhibits SUMO pathway, affecting Mot1-301 yeast growth | shares compounds with SUMO Mot1 rescue | S. cerevisiae Mot1-301 galactose growth, ATP luminescence, 24 h; -100 = growth of slx-deleted rescue strain | growth activity, percent, % at 42 µM | 2,300 tested, under 10 active;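 active = Signal drops as the depositor expects, and the fitted half-maximal dose is no more than ten times the top valid tested dose; inconclusive = Poor fit, or a flat curve whose signal drops by 30% to 70%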;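 also: more negative values mean stronger growth rescue toward the control strain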
Starred values were filed as active, the others as inactive; ? = inconclusive; · = no result given; + = active, no number; ! = not confirmed by another sample; [ ] = remark or other dose.

SMILES	AI-2 QS mod	V-ATPase pH	ATG4B inhibitor	SUMO Mot1 rescue	Efflux pump mplx	Yeast Mot1 SUMO
CC1c2cc3c(cc2CCN1CC(=O)Nc1ccccc1)OCCCO3 (stereo not given)	22.0	-0.7	3.2	653.3*	-0.1	0.5
CCCCC(=O)NC(=S)Nc1cccc(Cl)c1N1CCCCC1	44.9	1.8	18.3	2.8	0.0	·
CCOc1cc(/C=C2\NC(=O)NC2=O)ccc1OC(C)C(=O)O (stereo not given)	11.2	-4.6	8.8	513.8*	0.2	0.8
O=C(Cn1cnc2c(NC(=O)OCc3ccccc3)ncnc21)NCc1ccccn1	·	0.3	6.0	-5.4	0.1	·
CCOC(=O)C1=C[C@]2(CC)CCCN3CCc4c(n1c1ccccc41)[C@@H]32	14.9	2.9	1.4	617.5*!	0.0	0.2
COc1ccc(S(=O)(=O)N2CCN(Cc3cc(=O)n4ccccc4n3)CC2)cc1	·	4.1	0.0	-22.0	-0.3	·
O=C(NC(=S)Nc1ccccc1N1CCCC1)c1ccc([N+](=O)[O-])cc1	27.4	-1.0	-5.7	407.0*	0.1	-0.1
COc1ccc(CCN(C)CCCN2CC(c3ccccc3)CC2=O)cc1OC (stereo not given)	18.7	-1.9	-11.2	-14.1	-0.1	·
COc1ccc(-n2c3c(cc(C(=O)NCC(=O)c4ccccc4)c2=O)C(=O)CC(C)(C)C3)cc1	22.7	2.4	9.6	443.0*	-2.8	-0.2
CCOC(=O)c1ccc(NC(=O)c2nc[nH]c2C(=O)N2CCc3ccccc3C2)cc1	16.2	0.8	-3.0	371.0*	0.1	0.3
O=C(/C=C/c1ccccc1O)c1ccccc1	·	-1.4	3.9	·	·	·
Cc1n[nH]c(C)c1NC(=O)CSc1nnnn1-c1cccc(F)c1	·	-0.2	6.6	-5.1	-0.1	·
O=c1c2ccccc2nc(COc2ccccc2)n1/N=C/c1cn[nH]c1-c1ccccc1	10.3	2.0	-8.4	647.1*	-2.5	-0.7
COc1ccc(CN2C=C3C(=O)C(C)(OC(=O)C4CCCC4)C(=O)C=C3C=C2c2ccsc2)cc1 (stereo not given)	26.9	2.0	-11.8	1.9	-0.1	·
COc1cc(CNC(C)c2ccccc2)cc(Cl)c1OCC(=O)Nc1ccccc1 (stereo not given)	2.5	3.0	-3.3	8.0	0.1	·
CC(CNC(=O)CCc1ccccc1)NC(=O)CCc1ccccc1 (stereo not given)	7.9	-0.9	-9.6	-19.8	-0.1	·
COc1ccccc1N(CC(=O)NCC1CCCO1)C(=O)CCC(=O)Nc1cc(C)on1 (stereo not given)	8.7	-5.0	-2.6	751.8*	0.0	-0.2
COc1ccc(CN(CC(=O)NCC2CCCO2)C(=O)CCC(=O)Nc2cc(C)on2)cc1 (stereo not given)	3.1	-3.1	0.9	391.7*	-0.2	0.6
COc1cc(/C=N/Nc2cccc(C)c2)ccc1OC(=O)c1ccco1	14.7	-4.3	6.8	40.5	-0.1	·
CS(=O)(=O)Nc1ccc(C(=O)Nc2ccccc2Cl)cc1	6.8	-0.1	-9.4	7.9	0.0	·
CCCCn1c(/C=N/Nc2nc3ccccc3[nH]2)nc2ccccc21	14.5	-7.4	14.2	418.1*	-0.3	-0.3
CCC(=O)N1CCN(c2ccccc2NC(=O)COc2ccc(C(C)C)cc2)CC1	7.1	3.0	12.2	-26.0	0.1	·
COc1ccccc1C(=O)N1CCN(c2ccccn2)CC1	16.5	3.6	-2.0	7.5	0.0	·
COc1cccc(CNC(=O)CCCn2nc(C)c3c(C)n(-c4ccccc4)nc3c2=O)c1	11.8	-0.5	0.5	531.1*	-0.2	0.2
CCc1nnc(NC(=O)CSCc2cc(=O)n3ccsc3n2)s1	21.3	-7.8	7.1	-5.4	0.1	·
SMILES	AI-2 QS mod	V-ATPase pH	ATG4B inhibitor	SUMO Mot1 rescue	Efflux pump mplx	Yeast Mot1 SUMO
COC(=O)C1CCN(S(=O)(=O)Cc2ccccc2)CC1	41.7	-7.5	6.5	688.7*	-0.6	0.3
Cc1nc(N)c(Cc2ccccc2F)c(N)n1	17.8	2.6	5.7	433.4*	0.0	1.5
O=S(=O)(Cc1cc(-c2ccccc2)no1)c1ccccc1	9.1	0.9	-5.1	642.6*	0.0	-0.1
COCCN(Cc1cc2ccc(C)cc2[nH]c1=O)S(=O)(=O)c1ccccc1	30.8	-3.5	-7.8	83.9	0.0	·
CCOc1ccc(NC(=O)CNc2ccc(C)cc2Cl)cc1	3.9	-1.8	0.0	810.9*	0.1	-0.9
NS(=O)(=O)c1ccc(NC(=O)COC(=O)COc2ccc(Cl)cc2)cc1	20.5	6.7	-5.9	-19.4	-0.1	·
O=C1Nc2ccccc2/C1=C/c1ccc([N+](=O)[O-])cc1	2.4	2.9	-0.7	476.9*	0.1	-0.4
Cc1cccc(N=C2C(=O)Nc3c(Cl)cccc32)c1	29.7	2.1	-0.7	561.9*	0.0	0.5
O=C(O)c1cc(S(=O)(=O)Nc2ccc(OCc3ccccc3)cc2)ccc1Br	2.9	3.6	-8.2	414.1*	0.1	1.2
CCOC(=O)c1c(C)[nH]c(O)c1C=Nc1ccccc1	18.2	3.7	-14.9	882.9*	-0.1	-0.3
Cc1nnc(C)n1/N=C/c1cc2ccccc2nc1Cl	41.9	0.4	-5.5	607.7*	-0.3	-0.3
COc1ccc(N2CCN(CCCNC(=O)C(=O)c3c(C)[nH]c4ccccc34)CC2)cc1	40.3	-2.5	0.7	413.1*	0.2	0.1[21 µM]
Cc1ccc(N/N=C2/CCCNC2=O)cc1	-15.5	-1.1	-2.3	527.6*	-0.1	-0.3
NC(=O)C1CCN(C2CC(=O)N(c3ccc(F)c(Cl)c3)C2=O)CC1 (stereo not given)	30.1	-1.8	-0.3	649.2*	0.1	-0.8
CC(C)(C)Cc1nc(-c2ccccn2)no1	17.3	2.7	-3.1	391.9*	0.0	0.1
Cn1c(=NC(=O)COc2ccccc2)sc2cc(F)cc(F)c21	17.6	·	-7.5	447.9*	-0.1	0.0
COc1cc(C)ccc1OCCCOc1ccccc1Br	27.3	-3.3	-2.6	+	-0.1	0.3
COc1ccc(N2CCN(CC(=O)c3c[nH]c4ccccc34)CC2)cc1	-1.4	-2.4	-10.0	-5.3	0.1	·
Cc1ccc(-n2nc3c(=O)n(CCCC(=O)NCc4cccc(F)c4)nc(C)c3c2C)cc1	42.6	2.0	16.4	597.4*	-0.1	-0.1
COCCCNC(=S)N/N=C/c1ccc(OC)cc1	20.2	-3.5	2.4	2.9	0.2	·
CCCNC(=O)c1cc2c(C(F)(F)F)nn(C)c2s1	16.0	-8.9	-3.6	859.1*	0.1	-0.1
C/C(O)=C(\N=Nc1cc(C)ccc1O)C(N)=O	-0.3	-2.7	6.8	+	-0.3	0.6
Cc1ccc(O)c(NC(=O)C2CCCCC2)c1	13.9	-2.0	7.7	216.3	0.2	·
CCOC(=O)c1[nH]c2ccc(F)cc2c1NC(=O)CCN1CCSCC1	·	1.0	-3.6	-29.2	0.0	·
CCOc1ccc(/C=N/NS(=O)(=O)c2ccc(C)cc2)cc1OC	5.9	-4.9	3.0	+	0.0	1.7
Cc1ccc(S(=O)(=O)Cc2ccc(C(=O)N3CCN(c4ccccn4)CC3)o2)cc1	19.2	-0.1	4.2	537.2*	0.1	-0.2
